Bioassay records from PubChem BioAssay.
In the library only some 2.3% were active in any assay of this set; here they are far more common.
M1 ag: activates human CHRM1 receptor. P11229. CHO-K1 hM1, Fluo-8 calcium fluorescence, agonist mode; 0% DMSO, 100% acetylcholine EC100. activation, % at 3 µM. actives 0.33% (n = 360,000);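 active = activation above the run's mean compound activation plus 3 SD, cut at about 16% in these data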;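 also: peak over basal fluorescence ratio within a 140 s kinetic read after compound addition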
Target sequence (P11229 whole entry, looked up): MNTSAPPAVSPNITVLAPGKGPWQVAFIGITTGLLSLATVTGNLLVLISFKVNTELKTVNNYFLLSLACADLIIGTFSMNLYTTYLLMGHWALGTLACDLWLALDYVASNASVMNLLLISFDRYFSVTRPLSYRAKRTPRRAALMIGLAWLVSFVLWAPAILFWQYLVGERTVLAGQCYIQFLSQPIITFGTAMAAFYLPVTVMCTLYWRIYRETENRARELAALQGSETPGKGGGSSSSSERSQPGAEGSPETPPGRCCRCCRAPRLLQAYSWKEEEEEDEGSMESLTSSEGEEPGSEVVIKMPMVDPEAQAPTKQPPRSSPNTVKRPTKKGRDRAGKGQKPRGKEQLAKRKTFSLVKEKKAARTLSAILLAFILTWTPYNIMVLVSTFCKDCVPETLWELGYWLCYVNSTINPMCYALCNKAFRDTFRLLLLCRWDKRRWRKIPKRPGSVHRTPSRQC
CHO-K1 Ca antag: nonselective inhibitor or artifact in parental CHO-K1 cells. ATP-induced calcium, Fluo-8 fluorescence. inhibition, % at 3 µM. AID 602250. actives 0.6% (n = 360,000);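 active = inhibition above a per-plate cutoff, the plate's mean sample inhibition plus 3 SD, cut at about 24% in these data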;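 also: 0% = DMSO plus EC80 ATP and 100% = DMSO alone without ATP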
CHRM1 antagonist: antagonists of human M1 muscarinic receptor; CHO-K1 hM1, Fluo-8 calcium fluorescence, ACh EC80 antagonist; actives 1.3% (n = 360,000); inhibition, % at 3 µM; P11229;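 active = percent inhibition above its own plate's cutoff, namely the mean of that plate's compound wells plus 3 SD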;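 also: peak over basal fluorescence ratio during 140 s after agonist addition; 0% = ACh EC80 plus DMSO and 100% = DMSO alone without agonist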
M1 ag parental: counter-screen for M1 agonists: effect in parental CHO-K1 cells; Fluo-8 calcium fluorescence; scaled to maximal ATP response, vehicle zero; activation, % at 3 µM; AID 602248; actives 0.48% (n = 360,000); in the data active = activation above about 15%;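 also: untransfected CHO-K1 host cells lacking M1 receptor as counterscreen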
CHO-K1 Ca PAM: nonselective activator or artifact in parental CHO-K1 calcium assay. ATP EC20, Fluo-8 calcium fluorescence; 0% at ATP EC20, 100% at ATP max. actives 0.02% (n = 360,000). activation, % at 3 µM;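 active = activation above the run cutoff, the mean activation of all test compounds plus 3 SD, cut at about 40% in these data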;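 also: peak over basal fluorescence ratio in a 140 s read after ATP addition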
CHRM1 PAM: positive allosteric modulators of human M1 muscarinic receptor | activation, % at 3 µM | AID 588819 | P11229 | CHO-K1 hM1, Fluo-8 calcium fluorescence, ACh EC20; 0% = ACh EC20, 100% = maximal ACh | actives 0.088% (n = 360,000); in the data active = activation above about 19%, passing the limit was not always enough
Numbers without * were called inactive; . = no result given.

SMILES | M1 ag | CHO-K1 Ca antag | CHRM1 antagonist | M1 ag parental | CHO-K1 Ca PAM | CHRM1 PAM
O=S(=O)(c1cc(Cl)cc(Cl)c1)N1Cc2cc(N3CCOCC3)ccc2-n2nncc2C1 | 2 | 13 | -19 | 0 | 5 | 16
CCCc1cc(=O)oc2cc(OCC(=O)N3CCC(C(=O)O)(c4ccccc4)CC3)ccc12 | -2 | 25* | -12 | 0 | -2 | 7
O=c1c2ccccc2nc(-c2ccc(Cl)cc2Cl)n1-c1nccs1 | -7 | 8 | -7 | 0 | -9 | 5
CCOC(=O)/C(CCCN(CC)CC)=N\O | -5 | 8 | 78* | 1 | -6 | -19
CCC[N+]12CCC(CC1)C(C(O)(c1ccccc1)c1ccccc1)C2 (centres undefined) | -9 | -7 | 60* | 0 | 4 | -24
C[N+](C)(N)CCOC(=O)C(O)(c1ccccc1)C1CCCCC1 (centres undefined) | -8 | -7 | 100* | 0 | 2 | -26
Cc1cccc(NP(=O)(Oc2ccccc2)Oc2ccccc2)c1C | -3 | -4 | 30* | 17* | 16 | -17
O=C(Nc1ccncc1)c1cccn(Cc2ccccc2)c1=O | -12 | 11 | 8 | 32* | -12 | -1
CCOC(=O)C1CCCN(c2ccc([N+](=O)[O-])c3nonc23)C1 (centres undefined) | 298* | 51* | 70* | 157* | -25 | -27
CCN(CC)CCC(=O)O[C@H]1CC[C@]2(C)C3CC[C@@]4(C)C(CC[C@]4(C)O)C3CC[C@H]2C1 (some centres undefined) | 8 | 21 | 50* | 7 | 3 | -27
Cc1ccc(S(=O)(=O)N(C)N=O)cc1 | -2 | 9 | 1 | 0 | 7 | -9
CCCCCCOc1ccc(CN2CCN(CCO)CC2)cc1 | -13 | -10 | 23 | 3 | 13 | -19
Cc1nn(Cc2ccccc2)c(Cl)c1C(=O)O | -3 | -12 | -8 | 1 | 19 | 9
Cc1ccccc1C(=O)N1Cc2ccccc2-n2nncc2C1 | -3 | -8 | -3 | 0 | 5 | -3
c1ccc2c(c1)Sc1ccccc1N2CC1CN2CCC1CC2 (centres undefined) | -9 | 5 | 99* | 0 | 1 | -26
CN1CCN(C(=O)COc2ccc(Oc3ccccc3)cc2)CC1 | -15 | -18 | -2 | 2 | 10 | 8
CNC(=O)Oc1cccc(-c2cn3cc(Cl)ccc3n2)c1 | -1 | 4 | 9 | 0 | -4 | 27*
Cc1ccc(CN2C3CCCC2CC(NC(=O)Nc2cccc(F)c2)C3)cc1 (centres undefined) | -5 | -6 | 38* | 7 | 10 | -18
O=C1CC(c2cccnc2)=NN1c1ccc(Cl)cc1Cl | -3 | 0 | -9 | 1 | 3 | 4
O=P(Nc1ccccc1)(Nc1ccccc1)Oc1ccccc1 | -4 | -9 | 2 | 11 | 24 | -3
O=C(COc1ccc(Cl)cc1)N(c1ccc(Cl)cc1)C1CN2CCC1CC2 (centres undefined) | -4 | -7 | 44* | 2 | 3 | -21
Cc1ccccc1NC(=NCCCN1CC1)Nc1ccccc1C | -9 | 1 | 25 | 0 | -19 | -16
Cc1cc(C=C(C#N)C#N)ccc1N1CCCC1 | 3 | 14 | 13 | 16* | -5 | -13
COc1ccc(SCC2CN(C)CCC2c2ccc(F)cc2)cc1 (centres undefined) | 4 | -9 | -9 | 3 | 21 | 8
CC1([N+](=O)[O-])COP(=O)(NC2CCCC2)OC1 (centres undefined) | -1 | -14 | -20 | 1 | 13 | 12
SMILES | M1 ag | CHO-K1 Ca antag | CHRM1 antagonist | M1 ag parental | CHO-K1 Ca PAM | CHRM1 PAM
O=C(c1cc(F)ccc1F)C1CCCN(Cc2cccc(Cl)c2)C1 (centres undefined) | -5 | -8 | 20 | 0 | -13 | -8
O=c1c2ccccc2nc(/C=C/c2ccc(O)cc2)n1-c1cccc(O)c1 | -2 | 9 | 6 | 4 | 13 | -2
O=c1c2ccccc2nc(/C=C/c2ccc3c(c2)OCO3)n1-c1cccc(O)c1 | -2 | 26* | 15 | 0 | -14 | -8
COc1ccc(O)c(CN2CCCC(C(=O)c3ccccc3SC)C2)c1 (centres undefined) | -15 | -15 | 9 | 2 | -4 | -8
CCCCOc1ccc(CN2CCN(CCO)CC2)cc1 | -8 | -1 | 33* | 0 | 1 | -19
COc1ccccc1CCNC1CCC(C(C)(C)C)CC1 (centres undefined) | -3 | -11 | 15 | 13 | 23 | -12
C[C@@H]1CN([C@@H](C)CO)C(=O)CCCn2cc(nn2)CO[C@H]1CN(C)C(=O)Oc1cccc2ccccc12 | -2 | -8 | -18 | 0 | 18 | 11
CCCC[N+]1(C)[C@@H]2CC(OC(=O)[C@H](CO)c3ccccc3)C[C@H]1[C@@H]1O[C@@H]12 (some centres undefined) | -7 | -1 | 98* | 0 | -1 | -26
N#CC(C#N)=Cc1ccc(N2CCOCC2)cc1 | -2 | -11 | -6 | 2 | 15 | 1
Cc1[nH]c2ccc(OC(F)(F)F)cc2c1CCNCc1ccc(Cl)cc1 | -2 | 13 | 2 | 2 | 18 | 10
COc1cccc(C2CCN(C)C2)c1 (centres undefined) | 29* | -7 | -4 | 1 | 16 | -1
CN1/C(=C\C=C2C(=O)NC(=O)NC2=O)C(C)(C)c2ccccc21 | 29* | 8 | 15 | 25* | -2 | -9
O=C(NC(C(Cl)Cl)N1CCOCC1)c1ccccc1 (centres undefined) | -5 | -1 | 2 | 2 | 21 | -5
O=[N+]([O-])c1ccc(C(=Nc2ccccc2)N2CC2)cc1 | -8 | -19 | -8 | 1 | 20 | 1
CCCCn1nnnc1C(c1ccnc2ccccc12)N1CCC2(CC1)C(=O)NCN2c1ccccc1 (centres undefined) | 1 | -9 | -1 | 8 | -6 | -10
O=P(Nc1ccccc1)(Nc1ccccc1)Oc1cccc(Cl)c1 | 10 | 3 | 30 | 41* | 5 | -20
Cc1nn(Cc2ccccc2Cl)c(Cl)c1C(=O)O | -4 | -10 | 36* | 0 | 6 | 2
O=c1c2ccccc2nc(Cc2ccccc2)n1-c1ccc(O)cc1 | -2 | 17 | 9 | 2 | 12 | 3
CCCC[N+]12CCC(CC1)C(C(O)(c1ccccc1)c1ccccc1)C2 (centres undefined) | -7 | 14 | 32 | 0 | -18 | -18
O=C(COc1ccc(Cl)cc1)N(c1ccccc1Cl)C1CN2CCC1CC2 (centres undefined) | -6 | 10 | 75* | 2 | -12 | -25
CC1(C)OC(c2ccccc2)=C/C(=C/C=C2C(=O)NC(=O)NC2=O)O1 | 17* | 4 | 10 | 10 | -3 | -4
CC[N+](CC)(CC)CCCOC(=O)C(O)(c1ccccc1)C1CCCCC1 (centres undefined) | -6 | -2 | 99* | 0 | 11 | -23
